The results in this text go back to PubChem BioAssay (NCATS).

Assay [1] concerns the target Cytochrome P450 3A7 (Homo sapiens) (UniProt P24462). Put plainly: Cytochrome P450 family 3 subfamily A member 7 (CYP3A7) small molecule antagonists: luciferase biochemical qHTS assay (AID 1963596). Note: % is set by controls: 0 for no effect and ±100 for the full control effect; nearly all actives have a fitted effect of over 40% in size. Summed up: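 Recombinant CYP3A7 P450-Glo luminescent assay: enzyme-proluciferin substrate mix preincubated with compound 10 min at room temperature, reaction started with NADPH regeneration system for 1 h. Luciferin detected by luminescence; ketoconazole as positive control.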
For orientation: qHTS replaces the single test concentration by a dilution series.

A short description of assay [2]: Viability qHTS for spleen associated tyrosine kinase inhibitor (SYKi) drug resistant MV4-11 cells (AID 1963824). Note: nearly all actives have a fitted effect of over 35% in size. Note: potency is the fitted concentration of half-maximal effect. In a few lines:
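SYK inhibitor-resistant MV4-11 AML cells, 500 per well, added to predispensed compounds and incubated 72 hr at 37 C, 5% CO2. Viability measured by CellTiter-Glo luminescence after 10 min at room temperature.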

The nature of assay [3]: Cellular viability qHTS for adrenocortical cancer (ACC) cell line SW-13 (AID 1963989).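 For activity (max response): cells grown in serum-free medium with ITS supplement; % is set by controls: 0 for no effect and ±100 for the full control effect.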 Note: nearly all actives have a fitted effect of over 65% in size. Note: potency is the fitted concentration of half-maximal effect. The following applies: SW-13 ACC cells viability, CellTiter-Glo, 48 h; activity (max response): stronger effect = lower value. Summed up:
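48 h treatment, SW-13 in ITS/DMEM serum-free; doses up to 46 uM; readout CellTiter-Glo luminescence; curve fit four-parameter logistic.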

The nature of assay [4]: Cellular viability qHTS for adrenocortical cancer (ACC) cell line NCI-H295R (AID 1963990). Note: nearly all actives have a fitted effect of over 60% in size. Note: potency is the fitted concentration of half-maximal effect. In a few lines:
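Compound titrations (up to 46 uM final) are applied to NCI-H295R cultures for 48 h at 37C. Viable cell number is estimated by CellTiter-Glo signal, normalised to DMSO and doxorubicin controls.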

Assay [5] can be described thus: Quantitative highthroughput screen to assess conditional lethalithy of P12 Ichikawa cells grown in Human Plasma-Like Medium with dialyzed fetal bovine serum (HPLM+ds) (AID 1963879). For Viability: series mostly up to about 46 µM. Note: nearly all actives have a fitted effect of over 35% in size. Note: potency is the fitted concentration of half-maximal effect. The following applies: Potency: viability. Summed up: (§1)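 Each medium arm—HPLM with 10% dialyzed FBS, or RPMI1640 with 5 mM glucose and 10% untreated or dialyzed FBS—was screened against an 11-point, 3-fold compound titration for 48 h at 37 °C, with CellTiter-Glo luminescence as endpoint.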

A short description of assay [6]: Quantitative highthroughput screen to assess conditional lethalithy of P12 Ichikawa cells grown in RPMI1640 with untreated serum (RPMI+s) (AID 1963881).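 For Viability: series mostly up to about 46 µM; 100% = DMSO wells and 0% = empty wells without cells.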 Note: nearly all actives have a fitted effect of over 35% in size. Note: potency is the fitted concentration of half-maximal effect. To be noted: Potency: viability. In a few lines:
as §1

The nature of assay [7]: Quantitative highthroughput screen to assess conditional lethalithy of SEM cells grown in RPMI1640 with unreated serum (RPMI+s) (AID 1963883).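 Note: 100% = DMSO wells and 0% = empty wells without cells; nearly all actives have a fitted effect of over 35% in size.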 Summed up:
as §1

The nature of assay [8]: Quantitative highthroughput screen to assess conditional lethalithy of P12 Ichikawa cells grown in RPMI1640 with dialyzed fetal bovine serum (RPMI+ds) (AID 1963880). The following applies: Potency: P12-Ichikawa viability. Summed up: as §1
A short description of assay [9]: Quantitative highthroughput screen to assess conditional lethalithy of SEM cells grown in RPMI1640 with dialyzed fetal bovine serum (RPMI+ds) (AID 1963884). In a few lines:
as §1

Assay [10] is described as follows: Viability qHTS for spleen associated tyrosine kinase inhibitor (SYKi) naive MV4-11 cells (AID 1963823). Note: nearly all actives have a fitted effect of over 40% in size. In a few lines: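 In this viability screen, compounds acted on SYK inhibitor naive MV4-11 cells for three days (72 hr, 37 C). Remaining viable cells were measured by CellTiter-Glo luminescence following a 10 min room-temperature development.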

The structures appear in SMILES notation. Values joined by “and” are separate entries in the source; they are usually repeats but may differ in a detail not shown here. Equal values may be shown once. Results filed as inconclusive are left out. A number with no mark means an inactive call. Active and inactive are the calls of the source. Calls come from the whole dose curve; as a rule, active = well fitted curve in the direction sought with a large enough effect; inconclusive = small, poorly fitted or top-dose-only effect, or another doubt; inactive = no such curve, though single readings can be large; an effect the other way counts as inactive or inconclusive.

Chain of Cytochrome P450 3A7 (Homo sapiens) (P24462 whole entry, looked up): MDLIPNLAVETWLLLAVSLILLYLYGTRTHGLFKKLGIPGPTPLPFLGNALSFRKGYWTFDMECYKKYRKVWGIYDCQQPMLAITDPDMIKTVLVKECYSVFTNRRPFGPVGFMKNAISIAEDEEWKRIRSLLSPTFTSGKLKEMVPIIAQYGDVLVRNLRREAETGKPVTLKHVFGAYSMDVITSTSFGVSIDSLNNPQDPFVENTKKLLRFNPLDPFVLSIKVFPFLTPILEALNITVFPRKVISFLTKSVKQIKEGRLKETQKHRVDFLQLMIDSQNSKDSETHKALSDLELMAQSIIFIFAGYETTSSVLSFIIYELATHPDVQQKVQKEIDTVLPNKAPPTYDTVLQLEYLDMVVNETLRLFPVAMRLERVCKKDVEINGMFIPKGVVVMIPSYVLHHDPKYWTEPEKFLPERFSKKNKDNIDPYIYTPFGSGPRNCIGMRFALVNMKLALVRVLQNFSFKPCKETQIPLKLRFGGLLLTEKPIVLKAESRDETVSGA

As for `Nc1ccncc1`, the Potency result in assay [1], in assay [2] and in [4] was “inactive” each time. In addition, the activity (max response) in assay [3] was 11.8%.

`O=c1n(Cl)c(=O)n(Cl)c(=O)n1Cl`: the Potency entry in assay [1] was “inactive”. The activity (max response) in [3] is 8.14%.

As to `CC(C)NCC(O)c1ccccc1Cl` (configuration not stated), the Potency result in assay [1], in assay [2] and in assay [4] was “inactive” in each case. In [3], the activity (max response) is 5.55%.

`O=c1[nH]c2ccccc2n1C1CCNCC1`: the Potency entry in [1], in assay [2] and in assay [4] was “inactive” throughout. Also, the activity (max response) in [3] was 4.94%.

For the molecule `O=[N+]([O-])O[C@H]1CO[C@H]2[C@@H]1OC[C@H]2O[N+](=O)[O-]`, the Potency result in [1], in assay [2] and in assay [4] was “inactive” each time. In addition, the activity (max response) in [3] was 12.6%.

On to `ClCCN1CCCC1`, for which the Potency entry in assay [1], in assay [2] and in [4] was “inactive” throughout. For the same molecule, in [3], the activity (max response) was 12.8%.

Consider `O=C(O)CCCOc1ccc(Cl)cc1Cl`, for which the Potency entry in assay [1] is “inactive”. In addition, the activity (max response) in [3] was -0.391%.

`CN1C(=O)[C@@H](NC(=O)c2cc3ccccc3[nH]2)N=C(c2ccccc2)c2ccccc21`: the Potency entry in assay [1] and in assay [4] was “inactive” each time. Moreover, in assay [2], the Potency is 4.22 µM (active). Further, the activity (max response) in assay [3] is -6.85%.

`CC(C)(C)NCC(O)c1cc(Cl)c(N)c(C(F)(F)F)c1` (configuration not stated): the Potency result in [1], in assay [2] and in [4] was “inactive” throughout. In assay [3], the activity (max response) is 9.74%.

`c1ccc(N2CCNCC2)cc1`: the Potency result in assay [1], in assay [2] and in assay [4] was “inactive” throughout. Further, the activity (max response) in [3] was 12.6%.

For `CCN[C@@H](C)Cc1ccccc1`, the Potency result in assay [1] was “inactive”. In [3], the activity (max response) is -5.58%.

With `OCCOc1ccccc1`, the Potency result in assay [1], in assay [2] and in assay [4] was “inactive” in each case. Also, the activity (max response) in [3] was 8.17%.

For `C[C@H]1O[C@@H](O[C@H]2[C@@H](O)C[C@H](O[C@H]3[C@@H](O)C[C@H](O[C@H]4CC[C@@]5(C)[C@H](CC[C@@H]6[C@@H]5CC[C@]5(C)[C@@H](C7=CC(=O)OC7)CC[C@]65O)C4)O[C@@H]3C)O[C@@H]2C)C[C@H](O)[C@@H]1O`, in assay [1], the Potency result was “inactive”. In addition, the Potency in assay [2] was 47.3 nM (active) and 38.5 nM (active); in assay [3] it was 0.0184 µM (active); in [4], 0.0651 µM (active).

In the case of `O=[N+]([O-])c1ccc([As](=O)(O)O)cc1`, the Potency entry in [1] and in assay [4] was “inactive” throughout. Besides, the activity (max response) in assay [3] is 4.1%.

`COCC1(CO)C(=O)C2CCN1CC2` (configuration not stated): the Potency result in assay [1] is “inactive”. Further, the Potency in [5] was 11.8 µM (active); in assay [6] it was 16.6 µM (active). Besides, the activity (max response) in assay [3] is 9.27%.

As to `COc1ccc2c3c1O[C@H]1[C@H](O)CC[C@H]4[C@@H](C2)N(C)CC[C@@]341`, the Potency entry in assay [1] is “inactive”. The activity (max response) in assay [3] is -5.89%.

Regarding `N#CC(O[C@@H]1O[C@H](CO[C@@H]2O[C@H](CO)[C@@H](O)[C@H](O)[C@H]2O)[C@@H](O)[C@H](O)[C@H]1O)c1ccccc1` (some centres not stated), the Potency entry in assay [1] and in assay [4] was “inactive” each time. The activity (max response) in assay [3] was -16.1%.

For the molecule `CC[N+](CC)(CC)CC`, the Potency result in assay [1], in assay [2] and in assay [4] was “inactive” each time.

For the molecule `CC(=O)Nc1cc([As](=O)(O)O)ccc1O`, the Potency entry in assay [1], in [2] and in assay [4] was “inactive” throughout. Moreover, the activity (max response) in assay [3] was 8.13%.

`CC1=C(C(=O)O)N2C(=O)[C@@H](N)[C@H]2SC1`: the Potency entry in assay [1] is “inactive”. Moreover, the activity (max response) in assay [3] is 6.68%.

With `CC(=O)N(C)c1cccc(-c2ccnc3c(C(=O)c4cccs4)cnn23)c1`, the Potency entry in [1], in assay [6] and in [7] was “inactive” throughout.

`CC(Cc1ccccc1)NCCCCl` (configuration not stated): the Potency result in assay [1] and in assay [4] was “inactive” in each case. The activity (max response) in assay [3] was -2.78%.

Regarding `COc1cccc([C@@]2(O)CCCC[C@@H]2CN(C)C)c1`, the Potency entry in assay [1], in assay [2] and in [4] was “inactive” in each case. The activity (max response) in assay [3] was 2.96%.

As for `CC1NCCOC1c1ccccc1` (configuration not stated), the Potency result in assay [1], in [2] and in assay [4] was “inactive” throughout. In assay [3], the activity (max response) is -0.553%.

Consider `CC(O)CN1CCN(CC(=O)[O-])CCN(CC(=O)[O-])CCN(CC(=O)[O-])CC1.[Gd+3]` (configuration not stated), for which the Potency result in assay [1], in assay [2] and in assay [4] was “inactive” in each case. Moreover, in [3], the activity (max response) was 0.662%.

For the molecule `Clc1ccccc1N1CCNCC1`, the Potency result in assay [1], in [2] and in assay [4] was “inactive” throughout. The activity (max response) in assay [3] is -1.85%.

`CCN(CC)C(=O)c1ccc(C2=CC3(CCNCC3)Oc3cccc(O)c32)cc1`: the Potency entry in [1], in [5], in assay [8], in assay [6], in assay [9] and in assay [4] was “inactive” each time.

Turning to `CCN[C@@H](C)Cc1cccc(C(F)(F)F)c1`, the Potency entry in assay [1] and in assay [4] was “inactive” each time. Also, the activity (max response) in assay [3] was -3.94%.

For `C#C[C@]1(O)CC[C@H]2[C@@H]3CCC4=CC(=O)CCC4=C3C=C[C@@]21CC`, the Potency result in [1], in [2] and in assay [4] was “inactive” each time. Besides, the activity (max response) in [3] is 13.9%.

`C[C@@H](N)[C@@H](O)c1ccccc1`: the Potency result in assay [1], in assay [2] and in assay [4] was “inactive” each time. Moreover, in assay [3], the activity (max response) is 3.81%.

Consider `CCC1(c2cccc(O)c2)CCCCN(C)C1` (configuration not stated), for which the Potency result in assay [1], in assay [2] and in [4] was “inactive” throughout. Besides, the activity (max response) in [3] is -10.4%.

For the molecule `CCN(C(C)=O)c1cccc(-c2ccnc3c(C#N)cnn23)c1`, the Potency entry in [1], in [2] and in assay [4] was “inactive” each time. Further, in assay [3], the activity (max response) was -7.67%.

For `COC(=O)C1(C)CCC(O)C2(C)c3cc(O)c(C(C)C)cc3C(O)C(OC(C)=O)C12` (configuration not stated), the Potency entry in assay [10] was “inactive”.

For `O=C1CN=C(c2ccccc2)c2cc([N+](=O)[O-])ccc2N1`, the Potency entry in assay [1] and in [4] was “inactive” each time.
